# Target: INPP5F
# Assay: pooled miR-30 sensor sort-seq; sequence = guide strand
# Conditions: shRNA
# Also: reference of the scale not given here.
row,Sequence,sensor-assay potency score (higher = more potent)
1,TTCTTTGTATCTGTAGTGCAGT,-0.359
2,TAGACTTAGTCGTTGATACTGG,-0.136
3,TAATCTTCTCTCTTCCTGCCTG,0.168

# Target: INVS
# Assay: as above
# Conditions: shRNA
row,Sequence,sensor-assay potency score (higher = more potent)
1,TTTTAAAAACACTTTAACCGTT,-0.842
2,TTTAAAAACACTTTAACCGTTT,-0.562
3,TACTTGAGCATTATTTTCCAGT,-0.382
4,TTATTTTCTATTAATATCTGGC,0.295
5,TTGGTCAACTAGATCTACCCTT,0.547
6,TTTTATTCACATCTGCTCCTGC,0.562
7,TTAATATCTGGCAAACATCAGC,-0.861
8,TAGAAGAGAATGTCCATCTTGG,0.67
9,TTTGTTTTCTTCCTCTCGCTTT,0.0611
10,TAAGACGTTATATTGCAGCTTT,0.127
11,TTCGTGAGAACAACCATAGATT,-0.97
12,AACATCAGTAGCATCTACTTGA,0.641

# From the OligoGym collection
